The whole screen tested about 330,000 compounds, of which about 1,700 (0.52%) were called active. The list comes from a sample in which actives are over-represented; it also holds similar structures and randomly drawn compounds. Values without a mark were called inactive. The call rests on the fitted dose curve; in most records, active means well fitted inhibition curve with a large enough effect; inconclusive means small, poorly fitted or top-dose-only effect; inactive means no such curve, though single readings can be large or run the other way.
Biological target: Beta-lactamase (Escherichia coli (strain K12)) (UniProt P00811)
Sequence (P00811 whole entry, looked up): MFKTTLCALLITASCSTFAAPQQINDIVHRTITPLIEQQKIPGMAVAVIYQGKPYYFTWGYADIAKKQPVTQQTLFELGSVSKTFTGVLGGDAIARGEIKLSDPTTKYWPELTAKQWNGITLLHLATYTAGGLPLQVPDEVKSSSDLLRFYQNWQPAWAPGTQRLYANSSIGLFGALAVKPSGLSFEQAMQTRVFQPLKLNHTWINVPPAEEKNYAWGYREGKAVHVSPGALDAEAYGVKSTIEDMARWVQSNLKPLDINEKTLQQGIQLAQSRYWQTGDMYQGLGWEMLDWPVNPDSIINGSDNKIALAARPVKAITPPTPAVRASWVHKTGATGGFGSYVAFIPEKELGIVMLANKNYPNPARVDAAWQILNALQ
Experiment: qHTS Inhibitors of AmpC Beta-Lactamase (assay without detergent); further: nearly all actives have a fitted effect of over 20% in size;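 on activity change, negative = inhibition: plate controls were no compound for no effect and no enzyme for full effect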
Conditions: AmpC nitrocefin hydrolysis, absorbance 480 nm, 0.0001% Triton; series mostly up to 57.1 µM; activity change, negative = inhibition: at the top concentration
Method in brief: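 20 mM phosphate pH 7.0 + 0.01% (detergent screen) or 0.0001% Triton X-100; 5.3 nM AmpC reagent; cpd preinc 15 min RT; nitrocefin (800 uM stock) to start; A480 q20 s × 4 min; Activity was normalised to no-enzyme and no-compound control wells.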
Potency means the concentration at half of the fitted maximal effect.

Structure (SMILES) | activity change, negative = inhibition [%] | Potency
N#C/C(=C(/O)COC(=O)COc1ccc(Cl)cc1)c1nc2ccccc2[nH]1 | – | 11.2 µM (active)
O=C(COC(=O)c1cc(=O)[nH]c2ccccc12)NCc1cccc(Cl)c1 | -23.1 | –
O=C1Cc2cc(S(=O)(=O)Nc3cccc(F)c3)ccc2N1 | -41.8 | –
COc1ccc(NC(=O)CSc2nc(C)cs2)cc1 | -12.6 | –
O=C(N/N=C/c1cc(Cl)cc([N+](=O)[O-])c1O)C(O)(c1ccccc1)c1ccccc1 | – | 10 µM (active)
COc1ccc(-n2c(SCC(=O)NCc3cccs3)nnc2-c2ccoc2C)cc1 | -16.2 | –
CC(OC(=O)CCCOc1ccccc1)C(=O)Nc1ccc(Cl)cn1 (stereo not given) | -29.5 | –
O=C(CN1CCCC1)Nc1sc2c(c1C(=O)Nc1ccccc1)CCCC2 | 10.1 | –
Cc1cc2ccccn2c1C(C[N+](=O)[O-])c1c(F)cccc1Cl (stereo not given) | -29.1 | –
O=S(=O)(NCc1ccco1)c1cnc(Cl)c(Cl)c1 | -20.1 | –
Nn1c(Cc2cccc3ccccc23)nnc1SCC(=O)N1CC(=O)Nc2ccccc21 | 13.7 | –
Cc1cc(=O)oc(C)c1C(=O)Nc1cnc2ccccc2c1 | -8.5 | –
CC(C)CC1(C)NC(=O)N(CC(=O)Nc2ccc3c(c2)OCCO3)C1=O (stereo not given) | -18.8 | –
Cc1ccc(NC2=C(Cl)C(=O)OC2OC(=O)c2ccccc2C)cc1 (stereo not given) | – | 3.98 µM (active)
CCC[C@H]1CCCC/C=C\CCCC(=O)OCCN1C(=O)OC(C)(C)C | 78.3 | –
O=C(NCC(c1ccco1)N1CCc2ccccc21)c1cccc(F)c1 (stereo not given) | -31.7 | –
COc1ccc(NC(=O)c2sccc2SCC#N)cc1 | – | 4.47 µM (active)
CCOc1ccc(N2C(=O)CSC2=NC#N)cc1 | -31.8 | –
NS(=O)(=O)c1ccc(CNC(=O)c2cccc(Oc3ccccc3)c2)cc1 | -18.7 | –
Cc1ccccc1C(=O)Nc1ccccc1NC(=O)c1ccccc1C | -28.1 | –
CCOC(=O)c1ccc(NC(=O)CS(=O)(=O)c2cn(CC)c3ccccc23)cc1 | -17.8 | –
COc1ccccc1N(CC(=O)Nc1ccc(C(F)(F)F)cc1)S(C)(=O)=O | 41.8 | –
CC(C)CN(C(=O)COC(=O)c1ccc(Cl)c(N)c1)c1c(N)n(Cc2ccccc2)c(=O)[nH]c1=O | – | 28.2 µM (active)
Cc1ccccc1-c1nc(CS(=O)(=O)CC(=O)NC(C)c2ccccc2)c(C)o1 (stereo not given) | 17.9 | –
O=C(COC(=O)c1ccccc1Cl)NC1CCCCCCC1 | -39.4 | –

Structure (SMILES) | activity change, negative = inhibition [%] | Potency
Cc1ccc(Sc2cc(N3CCOCC3)nc(-c3ccccc3)n2)cc1 | -32.1 | –
O=c1cc(O)nc(SCc2ccccc2Cl)[nH]1 | – | 3.16 µM (active)
O=S(=O)(c1ccc(SCc2ccccc2)nc1)N1CCCCCC1 | -28.9 | –
CCOC(=O)N1CCN(C(=O)CSc2nnc(-c3c[nH]c4ccccc34)n2CCOC)CC1 | 4.38 | –
Cc1ccc(C(=O)N/C(=C\c2ccco2)C(=O)NC2CCS(=O)(=O)C2)cc1 (stereo not given) | -10.6 | –
O=C(O)CCCC(=O)Nc1ccc(Oc2cccc(C(F)(F)F)c2)nc1 | -13.8 | –
O=c1oc2ccccc2c(CNc2ccccc2)c1[N+](=O)[O-] | -36.5 | –
O=C(CCc1ccccc1Cl)Nc1ccc(S(=O)(=O)Nc2nccs2)cc1 | -31.9 | –
Cc1cc(C)cc(C(=O)NC2C(=O)N3C(C(=O)O)=C(CSc4nnc(C)s4)CSC23)c1 (stereo not given) | -28.5 | –
CC(C)CCn1c(CN(C)Cc2ccccc2)nc2c1c(=O)n(C)c(=O)n2C | 87 | –
CC(=O)NCc1ccc(-c2csc(NC(=O)CCCc3nc4ccccc4c(=O)[nH]3)n2)cc1 | -1.05 | –
O=C(CN1C(=O)NC2(CCCCC2)C1=O)NCCC1=CCCCC1 | -12.1 | –
Cc1ccc(N=Cc2c(O)cc(C)oc2=O)c(C)c1 | -18.8 | –
COC(=O)[C@]1(Cc2ccccc2)N[C@H](CN(C)S(=O)(=O)c2ccc(OC(F)(F)F)cc2)[C@@H]2C(=O)N(Cc3ccccc3)C(=O)[C@@H]21 | -12.4 | –
CCNC(=O)NC(=O)C(C)OC(=O)C1CCN(S(=O)(=O)c2ccccc2F)CC1 (stereo not given) | -3.92 | –
Cc1cc(-c2nnc(CCC(=O)NC(c3ccccc3)c3ccccc3)o2)no1 | 13.8 | –
Cc1nc(N2CCCC2C(=O)O)c2oc3ccccc3c2n1 (stereo not given) | -11.1 | –
CC1CCCN(Cc2nc3c(c(=O)n(C)c(=O)n3C)n2CC(=O)c2ccccc2)C1 (stereo not given) | 123 | –
Cc1cc(C(=O)N/N=C/c2ccc(O)c([N+](=O)[O-])c2)c(C)n1-c1ccc(F)cc1 | – | 17.8 µM (active)
COc1ccc2[nH]c(C)c(CCN(Cc3cccs3)C(=S)Nc3ccccc3OC)c2c1 | – | 0.501 µM (active)
Cn1nccc1/C=N\NC(=O)c1ccc(Cl)cc1 | -18.8 | –
CC/C(C)=N/Nc1nc2sc3c(c2c(=O)[nH]1)CC(C)(C)OC3 | – | 1.12 µM (active)
COc1ccc(C(=O)O)cc1S(=O)(=O)NCc1cccnc1 | -9.22 | –
c1csc(-c2nnc(COc3ccc4c(c3)OCO4)o2)c1 | -26.4 | –
O=S(=O)(Nc1ncccn1)c1ccc(NS(=O)(=O)c2cccc(Cl)c2Cl)cc1 | -27.4 | –

Source: PubChem BioAssay AID485341 (National Center for Advancing Translational Sciences (NCATS), 2010)
